The full list was thinned out, with hits kept by preference.
TbREL1 inh: TbREL1 inhibition, primary screen | P86926 | TbREL1 RNA ligation, FRET fluorescence | inhibition, % at 9.66 µM | hit rate 0.49% among 89,000;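 active = inhibition above the mean inhibition across all screened compounds plus 3 SD, cut at about 11% in these data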
Target sequence (P86926 whole entry, looked up): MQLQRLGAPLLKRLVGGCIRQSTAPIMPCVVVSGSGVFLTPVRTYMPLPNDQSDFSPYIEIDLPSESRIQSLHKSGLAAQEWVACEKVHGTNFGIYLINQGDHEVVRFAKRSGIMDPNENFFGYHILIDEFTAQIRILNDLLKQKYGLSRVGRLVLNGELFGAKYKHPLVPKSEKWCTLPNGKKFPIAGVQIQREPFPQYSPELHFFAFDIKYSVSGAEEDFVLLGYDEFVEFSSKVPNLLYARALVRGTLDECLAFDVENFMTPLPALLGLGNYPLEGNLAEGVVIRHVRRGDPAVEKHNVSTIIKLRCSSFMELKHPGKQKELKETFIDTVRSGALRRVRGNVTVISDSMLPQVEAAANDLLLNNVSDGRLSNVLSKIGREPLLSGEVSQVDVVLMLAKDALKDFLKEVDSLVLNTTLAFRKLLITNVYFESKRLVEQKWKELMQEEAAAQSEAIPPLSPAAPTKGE
TbREL1 conf: TbREL1 inhibition, confirmation. shares compounds with TbREL1 inh. hit rate 37% among 390. TbREL1 RNA ligation, FRET fluorescence. inhibition, % at 9.66 µM;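 active = mean inhibition across replicates above a set limit taken from the earlier primary screen, cut at about 11% in these data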
Each line names hits and unclear results; the compound was inactive in the other large screens (follow-up assays come after a bar, where shown).

O=C(NN1C(=O)/C(=C/C=C/c2ccco2)SC1=S)c1ccccc1O	TbREL1 inh 86
CC1=C(C(=O)N(C(C)C)C(C)C)CC(CC(=O)NC2CCCC2)C(=O)N1Cc1ccc(C(C)(C)C)cc1 (stereo unspecified)	none
CC(=O)C1=C(C)N(Cc2ccc(Br)cc2)C(=S)NC1c1cccc(F)c1 (stereo unspecified)	none
C=CCN1C(=O)[C@H](CC(=O)N2CCN(C(=O)C3CC3)CC2)[C@@]2(C(=O)OCC)CCCC=C12	none
O=C(NCc1ccccc1)OC1CC2CC1[C@H]1CCCCN1C2 (stereo partly specified)	none
FC(F)(F)c1cc(CNC2CCC23CCC(c2ccccc2)CC3)ccc1Cl (stereo unspecified)	none
COc1ccc(CCNC(=O)c2ccc3c(c2)ncn3C2CCCCC2)cc1	none
COC(=O)c1ccc[n+](CC(=O)c2ccc(Br)cc2)c1	TbREL1 inh 11.3 | TbREL1 conf inactive
Cc1ccccc1CNC1CCC12CCC(c1ccccc1)CC2 (stereo unspecified)	none
O=C(Cn1c(=O)oc2ccccc21)c1ccccc1	none
CS(=O)(=O)c1ccc(C(=O)Nc2nc(-c3ccco3)c(-c3ccco3)s2)cc1	TbREL1 inh 82.2 | TbREL1 conf inactive
CC(C)(C)Sc1ccc(N)nc1	TbREL1 inh 38.9 | TbREL1 conf inactive
O=C(NC1CCCCN(Cc2ccc(Cl)cc2)C1=O)c1ccc(COc2ccccc2)cc1 (stereo unspecified)	TbREL1 inh 11.8 | TbREL1 conf inactive
C[C@H](NC(N)=O)C(=O)OCC(=O)Nc1ccc(OC(F)F)cc1	TbREL1 inh 11.6 | TbREL1 conf inactive
c1ccc(CNc2nc(NCCc3ccncc3)c3sccc3n2)cc1	none
Cn1c(COc2ccccc2)nnc1SCC(=O)Nc1ccccc1-c1ccccc1	none
O=[N+]([O-])c1ccc(N2CCCC2)cc1NC1CC1	none
O=C(Nc1cccs1)Nc1c(F)cc(F)cc1Br	none
COc1ccc(/C=N/NC(=O)Cn2nc([N+](=O)[O-])cc2C)c(OC)c1OC	none
COc1ccc(OC)c(CN2C(=O)CSCC2(C)c2nnnn2C2CCCC2)c1 (stereo unspecified)	none
O=C(NCC1CCCO1)C1C2C=CC3(CN(Cc4cccs4)C(=O)C13)O2 (stereo unspecified)	TbREL1 inh 19.6 | TbREL1 conf inactive
CC(C)(C)OC(=O)N1CCC(N[C@@H](Cc2ccccc2)C(=O)NCC(c2ccccc2)c2ccccc2)(C(=O)NC2CCCCC2)CC1	none
COc1cc2c(cc1OC)-c1cc(NCc3ccccn3)nc(=O)n1CC2	TbREL1 inh 21.3 | TbREL1 conf 22.5
COc1cccc(C(=O)NCCCNC(=O)c2ccco2)c1	none
O=C(NCC1COCCO1)C1CCN(S(=O)(=O)c2cccs2)CC1 (stereo unspecified)	none
O=C(CN(CCc1ccccc1)S(=O)(=O)c1cccs1)N1CCOCC1	none
CC(=O)c1cccc(NC(=O)C2(C)Cc3c(-c4cccc(C(N)=O)c4)ccnc3O2)c1 (stereo unspecified)	none
CC1CN(S(=O)(=O)c2ccc(C(=O)Nc3ccc(S(=O)(=O)N4CCOCC4)cc3)cc2)CC(C)O1 (stereo unspecified)	none
O=C(NCCc1ccccc1)OCc1cn(-c2ccccc2Cl)nn1	none
COC(=O)[C@@]12CCCCC3=C1N(CCC3)C(=O)[C@H]2CC(=O)N1CCOCC1	none
COc1cc(/C=N/NC(=O)c2cc(-c3ccco3)nc3ccccc23)cc(OC)c1O	none
Cc1onc(-c2ccccc2)c1C(=O)N(Cc1ccccn1)Cc1ccccn1	TbREL1 inh 11.3 | TbREL1 conf inactive
COC(=O)C1CN(Cc2ccccc2)CCS(=O)(=O)N1Cc1cn(Cc2ccccc2Br)nn1 (stereo unspecified)	none
Cc1nc2ccccc2n1CC(=O)c1ccc(O)c(O)c1	TbREL1 inh 16.0 | TbREL1 conf 15.5
CCn1c(COc2cc(C)ccc2C(C)C)nnc1SCC(=O)Nc1nccs1	TbREL1 inh 12.2 | TbREL1 conf inactive
Cc1cc2c(s1)c1cnn(Cc3cc(F)c(F)cc3F)c(=O)c1n2C	none
O=C(NCCc1ccccc1)OCc1cn(Cc2ccccc2Cl)nn1	none
C[C@H]1C2CC(OC(=O)Nc3ccc(C#N)cc3)C(C2)[C@H]2CCCCN21 (stereo partly specified)	none
CCCCC[C@@H](C)N1C[C@@H](COCc2ccccc2)Oc2cc(N3CC[C@@H](N(C)C)C3)ccc2S1(=O)=O	TbREL1 inh 14.2 | TbREL1 conf inactive
Oc1ccc(-c2nn[nH]n2)c2cccnc12	TbREL1 inh 15.6 | TbREL1 conf inactive
CC1(c2nnnn2-c2ccc(F)cc2)CCCC(=O)N1CCc1c[nH]c2ccccc12 (stereo unspecified)	none
COc1ccc(-c2nc(SC)n(S(=O)(=O)c3ccccc3)n2)cc1	none
CCS(=O)(=O)n1nc(-c2ccc(Cl)cc2)nc1N	none
CCC(=O)Nc1ccc(C(=O)NNC(=O)c2ccccc2)cc1	none
O=c1[nH]c(=S)[nH]c2c1C(c1ccc(F)cc1)OC(C1CCCCC1)C2 (stereo unspecified)	none
O=C(Nc1cccc(F)c1)c1ccc(S(=O)(=O)N2CCOCC2)cc1	none
COC(=O)C1CN(Cc2ccccc2)CCS(=O)(=O)N1Cc1cccc(Cl)c1 (stereo unspecified)	none
C[C@H]1[C@@H](N(C)Cc2cccs2)CC[C@@]23CCCN2C(=O)CCC[C@@H]13	none
CC1(Cc2ccccc2OC(F)(F)F)C(=O)Nc2ccc(-c3ccsc3)cc21 (stereo unspecified)	none
O=C(CNc1ccc2ccccc2c1)N/N=C/c1ccccn1	none
CCn1c(COc2ccc(C)cc2)nnc1SCc1cccc(C(F)(F)F)c1	none
CC(C)CCOC(=O)C1C2C=CC3(CN(Cc4cccs4)C(=O)C13)O2 (stereo unspecified)	none
O=C(Nc1ccon1)c1ccc(S(=O)(=O)N2CCOCC2)cc1	TbREL1 inh 12.6 | TbREL1 conf inactive
COC(=O)[C@]12C[C@H](CC(=O)N3CCN(C(=O)C4CC4)CC3)C(=O)N(Cc3ccccc3)C1=C[C@H](COCc1ccccc1)O[C@@H]2C	none
CC(C)(C)c1csc(NC(=O)Cn2c(=O)oc3ccccc32)n1	none
Cc1cc(C)c[n+](CC(=O)c2ccccc2)c1	none
Cc1occc1C(=O)NCc1nc(-c2ccc(Cl)cc2)no1	none
CC1=C(C(=O)N(C)C)CC(CC(=O)NCCCN(C)C)C(=O)N1Cc1ccc(F)cc1 (stereo unspecified)	none
Cc1cccc(NCC(=O)N/N=C/c2cccc(Br)c2)c1	TbREL1 inh 11.7 | TbREL1 conf inactive
CC(=O)C1=C(C)N(Cc2ccc(Br)cc2)C(=S)NC1c1cccc(Br)c1 (stereo unspecified)	none
C=CCN1C(=O)[C@H](CC(=O)NCCCCc2ccccc2)[C@@]2(C(=O)OCC)CCCC=C12	none
C=CCn1c(CCNC(=O)c2ccccc2F)nnc1SCC(=O)Nc1ccccc1F	none
COC(=O)c1ccc(CN2CC3CC(c4ccccc4)N4CCCC34C2=O)cc1 (stereo unspecified)	none
Cc1nc2cc(C(F)(F)F)ccc2n1CCNc1nc(-c2ccc([N+](=O)[O-])c(Cl)c2)cs1	none
O=C(Nc1nc2c(s1)CCCC2)c1ccc(S(=O)(=O)N2CCCc3ccccc32)cc1	none
CC1=C(C(=O)N2CCCCCC2)CC(CC(=O)NC2CCCC2)C(=O)N1Cc1ccccc1 (stereo unspecified)	none
COc1cccc(CNc2nc(NCc3ccccc3)nc3ccsc23)c1	TbREL1 inh 12.8 | TbREL1 conf 13.5
Cc1ccc(-c2nnc(NC(=O)COc3ccc(F)cc3Cl)o2)cc1C	none
CN(Cc1ccccc1)C(=O)OCc1cn(Cc2cc(F)cc(F)c2)nn1	none
Cc1onc(-c2ccccc2)c1C(=O)NC(C)C	none
C#CCCC(=O)Nc1sc2c(c1-c1nc3ccccc3s1)CCN(C(C)C)C2	none
O=C(NCc1ccc(C(=O)N2CCCN(Cc3ccccc3)CC2)cc1)c1cccc(Br)c1	none
CNc1nc(N)c([N+](=O)[O-])c(Nc2cccc(Br)c2)n1	none
S=C(NCc1ccco1)NCc1ccco1	TbREL1 inh 17.4 | TbREL1 conf inactive

Screening results: PubChem, The Scripps Research Institute Molecular Screening Center
